High-throughput results from PubChem BioAssay.
The list is not random: actives were taken first. Their share in the collection is about 21%.
Pf growth 48h: inhibits P. falciparum growth in the first generation, 48 h | P. falciparum luciferase growth in erythrocytes, 48 h | Potency, µM (doses to about 28.7 µM), without a hit: at the top dose activity change, negative = inhibition, most hits filed as inhibitors | 310,000 compounds, 5.9% hits | AID 504832; also: potency is read from the fitted curve at half-maximal effect; % is scaled to controls: 0 for no effect and ±100 for the full control effect
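Compounds are pin-transferred into medium, infected erythrocytes (2% hematocrit, 0.1% parasitemia final) are added, and plates sit one parasite generation at 37 C in 5% CO2. Detection reagent is then added and luminescence measured.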
Shiga inhibitor: Shiga toxin inhibition | AID 2315 | inhibition, % at 38.7 µM | Vero cells, Shiga toxin protein synthesis inhibition reporter | 290,000 compounds, 9.2% hits; in the data active = inhibition mostly above about 28%, no sharp cut-off; inactive = mostly below about 43%; also: 0% is about no effect
HCMV antiviral: human cytomegalovirus inhibition; HFF cells, HCMV-luciferase reporter, 72 h; hits give low values; activity change, negative = inhibition, % at 57.5 µM; 410,000 compounds, 4.5% hits; AID 1259415; in the data active = activity change below about -60%; inconclusive = no clear call, values can overlap the other calls; inactive = above about -39%; also: % is scaled to controls: 0 for no effect and ±100 for the full control effect
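Steps: HFFs plated, 16 h 37C; compounds added; HCMV-luciferase added to MOI 1 PFU/cell; 72 h 37C; OneGlo reagent, 5 min room temperature; luminescence read, normalized to controls.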
Cycloheximide cs: counter-screen hit for Shiga toxin inhibitors, cycloheximide | cell reporter, cycloheximide protein synthesis inhibition counterscreen | max response, % | 300,000 compounds, 12% hits; in the data active = max response mostly above about 13%, no sharp cut-off; inactive = mostly below about 14%; also: read at 38.3 µM for the half of the compounds with a filed dose; 0% is about no effect
Pf growth 96h: P. falciparum growth inhibition at 96 hours; P. falciparum luciferase reporter growth, 96 h; AID 504834; 320,000 compounds, 6.9% hits; Potency, µM (top dose mostly 28.7 µM), without a hit: at the top dose activity change, negative = inhibition, hits mostly inhibitors; also: potency is read from the fitted curve at half-maximal effect; % is scaled to controls: 0 for no effect and ±100 for the full control effect
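Infected RBCs, 2% Hct / 0.05% parasitemia final; luciferase-reporter P. falciparum; cpd 96 h, 37 C, 5% CO2; luciferase detection reagent; luminescence.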
HCV inhibitor: inhibitors of hepatitis C virus infection. Huh7.5.1 HCVcc-Cre infection, luciferase reporter, 44 h. Potency, µM (top dose mostly 41.8 µM), for the others: top-dose activity change, negative = inhibition, hits mostly inhibitors. 340,000 compounds, 3.4% hits; also: potency is read from the fitted curve at half-maximal effect; % is scaled to controls: 0 for no effect and ±100 for the full control effect
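Luciferase read-out (15 sec integration) after a 15 min room-temperature substrate step quantifies HCVcc-Cre infection. Cells, 1,000 per well, had compound added 4 h post-plating, then virus at ~0.5 moi, and were cultured 44 h.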
* marks the source's active call; other numbers are inactive results; ? = inconclusive; · = no result shown; [ ] = remark or other dose. Unless noted, calls follow the shape of the dose curve; as a rule, active = well fitted inhibition curve with a large enough effect; inconclusive = small, poorly fitted or top-dose-only effect, or another doubt; inactive = no such curve, though single readings can be large or run the other way.

SMILES	Pf growth 48h	Shiga inhibitor	HCMV antiviral	Cycloheximide cs	Pf growth 96h	HCV inhibitor
CCCCCOC(=O)C1C(c2ccccc2)C(C(=O)O)C1c1ccccc1 (centres undefined)	-6.6%	-1.8	-93.1*	-3.4	?	23.9%
Cn1cc(Cl)c(C(=O)Nc2nc3ccc([N+](=O)[O-])cc3s2)n1	70.1%	-1.1	-16.3	8.9	80.6%	15.2%
COC(=O)c1[nH]c2ccc(Br)cc2c1NC(=O)CN1CCCc2ccccc21	?	13.7	-2.6	0.9	10.4µM*	?
CN(C)CCN(Cc1ccco1)C(=O)c1cc2c(Cl)nc3ccccc3c2s1	?	-13.4	?	1.5	-2.7%	10µM*
CCOC(=O)CCSc1nc2c(c(C(F)(F)F)c1C#N)CCC2	9.28µM*	-22.4	-18.9	-4.4	-26.7%	-25.2%
COc1cc(C=O)ccc1OCCCOc1ccccc1[N+](=O)[O-]	39.1%	64.1*	81.8	47.8*	11.4%	?
O=C(COc1ccc(Br)cc1)NCCCNC(=O)c1cnccn1	?	-10.1	21.1	-1.5	?	-4.9%
O=C(Nc1cccc(C(=O)N2CCN(c3ccccc3)CC2)c1)c1nsc2ccccc12	·	·	48.3	·	·	·
COc1ccc(Cn2c(SCc3ccccc3C)nc3cc(OC)c(OC)cc3c2=N)cc1	5.86µM*	-11.5	27.8	-6.1	1.65µM*	·
COc1cc(NC(=O)CCn2c(-c3ccccc3)cc(C(C)=O)c2C)cc(OC)c1	·	·	0.0	·	·	·
Cc1ccc(Cl)cc1NC(=O)COc1ccccc1	15.9%	30.4	15.7	15.6*	22.4%	-12.1%
CCCCc1cc(O)c(CCCC)c(O)c1	?	39.5*	17.5	39.2*	198.1%	?
Cc1ccccc1NC(=S)NCCc1c[nH]c2ccccc12	?	12.0	-17.3	11.2	?	-3.1%
CCCC[C@@H]1C=C(C(=O)O)[C@H](c2ccc(C#N)cc2)N1S(=O)(=O)c1ccc(C)cc1	·	·	14.0	·	·	7.0%
CN(c1ccc(OCC(=O)NC2CCC(O)CC2)cc1)S(=O)(=O)c1ccc(Cl)cc1 (centres undefined)	·	·	-12.4	·	·	1.3%
Cc1c(C(=O)O)sc2ncn(C)c(=O)c12	23.5%	-0.4	5.6	-2.0	?	10.5%
CC(C)CNc1ncnc2c1ncn2[C@H]1CN(Cc2ccc3c(c2)OCO3)C[C@@H](CO)O1	·	·	-66.2*	·	·	·
Cc1cccc(CN2CC34CCC(CC3S2(=O)=O)O4)c1 (centres undefined)	·	10.1	·	8.6	·	·
CCn1c(NCc2cc(Cl)ccc2O)nc2ccccc21	7.38µM*	2.4	0.0	5.5	5.22µM*	31.6µM*
CCN(CC)S(=O)(=O)c1cccc(NC(=O)/C=C/c2ccc([N+](=O)[O-])cc2)c1	-0.9%	-22.3	-15.0	-2.3	?	?
CCOc1ccc(OCc2ccc(C(=O)OCc3ccccn3)o2)cc1	143.2%	143.1*	50.1	63.2*	10.4µM*	7.9%
Cc1cc(C)c(Cn2c(C)c(CNCCCc3ccccc3)c(C(=O)O)c2C)c(C)c1	·	·	8.6	·	·	·
CCOc1ccc(CCNC(=O)COC(=O)c2cc(OC)cc(OC)c2)cc1OCC	12.9%	-22.4	-26.5	-1.1	-13.5%	-22.9%
Cc1ccc(N=Nc2ccc(O)cc2)c(Br)c1	179.4%	49.0*	47.2	43.8*	335.6%	-10.9%
Cc1c(Br)c([N+](=O)[O-])nn1CC(=O)N1CCc2ccccc21	6.2%	-13.4	-1.7	-3.6	19.4%	41.1%
SMILES	Pf growth 48h	Shiga inhibitor	HCMV antiviral	Cycloheximide cs	Pf growth 96h	HCV inhibitor
Cc1ccc(NC2=CC(=O)CC(c3ccco3)C2)c(N)c1 (centres undefined)	?	79.0*	-3.0	37.4*	5.2%	-11.3%
Cn1ccc(C(=O)OCC(=O)Nc2cccc3ccccc23)n1	22.6%	3.9	20.2	-3.9	?	19.7%
Cc1ccc(OCC(=O)O)c(-n2nc3ccccc3n2)c1	7.9%	-14.8	-7.7	1.3	-23.8%	7.1%
C=CCOc1c(/C=N\NC(N)=O)cccc1OC	?	-3.0	-1.9	1.0	30.2%	13.9%
Cc1cccc(C)c1NC(=O)Cn1cc(C=O)c2ccccc21	1.9%	-12.1	-18.4	-2.4	?	?
COc1ccc(CNC(=O)c2ccc(-c3nc(CSc4ccccc4)c(C)o3)cc2)cc1OC	·	·	8.7	·	·	·
CN(C)CCNc1ccc2nnn3c4ccc(O)cc4c(=O)c1c23	·	·	-87.6*	·	·	10µM*
CCOC(=O)CSc1nc2ccc(NC(=O)CSc3nnnn3Cc3ccccc3)cc2s1	-23.7%	-6.5	4.2	-2.2	2.7%	14.3%
Cc1ccc2nc(/C(C#N)=C/c3ccc(-c4cccc([N+](=O)[O-])c4)o3)[nH]c2c1	?	12.6	-62.2*	4.2	?	-26.6%
O=C(Oc1ccc2c(-c3ccccc3)cc(=O)oc2c1)c1cccs1	13.1%	-3.5	-66.6*	-3.1	-0.3%	8.4%
COc1ccc2oc(-c3ccc(NC(=O)c4ccc(N5CCOCC5)c([N+](=O)[O-])c4)cc3)nc2c1	2.33µM*	-2.6	-26.8	-2.8	?	?
Cc1ccc(Cn2nnc3c(=O)n(Cc4cccc(C)c4)cnc32)cc1	?	-3.1	2.3	9.4	-12.9%	?
COc1ccc(C(=O)Cn2c(=O)n3nc(CCn4nc(C)cc4C)nc3c3cc(OC)c(OC)cc32)cc1	·	·	-14.2	·	·	·
Cc1cccc(-c2nnc(SCC(=O)N3CCCC3)o2)c1	108.2%	92.5*	-26.2	19.1*	-10.5%	-11.5%
COCCn1nc2ccccc2c1OC	·	·	-0.7	·	·	·
O=C(CCS(=O)(=O)c1cccs1)NC1CCCCCC1	88.9%	115.3*	98.9	30.7*	?	?
CCn1c2c(c(=N)c3c1CCC3)CCCC2	0.522µM*	-3.8	-67.2*	-1.5	?	-16.4%
CCOC(=O)CCc1c(C)nc(SCCN2CCCC2)c(C#N)c1C	?	12.4	-3.7	-4.3	5.22µM*	?
CC1(C(=O)NS(=O)(=O)C2CC2)CCN(C(=O)c2cccc(OC(F)(F)F)c2)C1 (centres undefined)	·	·	10.3	·	·	·
